Reference: publication PMC5540273 (PLoS ONE, 2017)
Several values for one entry are separate records, joined by “and”; a condition that tells them apart may be missing. Equal values may be shown once. Read-outs that look alike come from different tables or passages of the source.

Experiments:
[1] = system: TAOK2; settings: concentration: 1 μM, replicates: in singlicate, n = 1
[2] = system: TAOK3; settings: concentration: 1 μM, replicates: in singlicate, n = 1
[3] = system: TBK1; settings: concentration: 1 μM, replicates: in singlicate, n = 1
[4] = system: TEC; settings: concentration: 1 μM, replicates: in singlicate, n = 1
[5] = system: TESK1; settings: concentration: 1 μM, replicates: in singlicate, n = 1
[6] = system: TGFBR1; settings: n = 1
[7] = system: TGFBR2; settings: concentration: 1 μM, replicates: in singlicate, n = 1
[8] = system: TIE1; settings: concentration: 1 μM, replicates: in singlicate, n = 1
[9] = system: T1, TIE2; settings: concentration: 1 μM, replicates: in singlicate, n = 1
T1 construct: gene TEK

[10] = system: TLK1; settings: concentration: 1 μM, replicates: in singlicate, n = 1
[11] = concentration: 1 μM, replicates: in singlicate
[12] = concentration: 1 μM, replicates: in singlicate, 1 µM
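Also: KINOMEscan kinase panel screen.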

## N#Cc1c(N2CCOCC2)sc(-c2ccn[nH]2)c1-c1ccc(Cl)cc1
[1]
  %Inh: 0%
[2]
  %Inh: 0%
[3]
  %Inh: 12%
[4]
  %Inh: 12%
[5]
  %Inh: 0%
[6]; [11]
  %Inh: 19%
[7]
  %Inh: 0%
[8]
  %Inh: 0%
[9]
  %Inh: 5%
[10]
  %Inh: 11%

## C[C@@H](Oc1cc(-n2cnc3ccc(NC(=O)NC(C)(C)C)cc32)sc1C(N)=O)c1ccccc1Cl [GSK346294]
[1]
  %Inh: 2%
[2]
  %Inh: 0%
[3]
  %Inh: 27%
[4]
  %Inh: 20%
[5]
  %Inh: 0%
[6]; [11]
  %Inh: 0%
[7]
  %Inh: 4%
[8]
  %Inh: 3%
[9]
  %Inh: 0%
[10]
  %Inh: 21%

## Cl.Nc1ncnc2occ(-c3ccc(NC(=O)Nc4cc(C(F)(F)F)ccc4F)cc3)c12 [SB-707548]
[1]
  %Inh: 22%
[2]
  %Inh: 17%
[3]
  %Inh: 35%
[4]
  %Inh: 4%
[5]
  %Inh: 17%
[6]; [11]
  %Inh: 33%
[7]
  %Inh: 0%
[8]
  %Inh: 98.7%
[9]
  %Inh: 99.8%
[10]
  %Inh: 14%

## COc1cc2c(cc1OC[C@@H](O)CO)ncc1c3ccc(C#N)cc3[nH]c21
[1]
  %Inh: 0%
[2]
  %Inh: 0%
[3]
  %Inh: 68%
[4]
  %Inh: 0%
[5]
  %Inh: 0%
[6]; [11]
  %Inh: 23%
[7]
  %Inh: 0%
[8]
  %Inh: 0%
[9]
  %Inh: 0%
[10]
  %Inh: 11%

## CN1c2ccc(NCc3ccc(F)cc3)cc2-c2c(cnn2C)S1(=O)=O
[1]
  %Inh: 26%
[2]
  %Inh: 0%
[3]
  %Inh: 0%
[4]
  %Inh: 0%
[5]
  %Inh: 14%
[6]; [11]
  %Inh: 2%
[7]
  %Inh: 16%
[8]
  %Inh: 8%
[9]
  %Inh: 0%
[10]
  %Inh: 13%

## Cc1nnc(-c2ccc3occ(-c4ccc(C(C)O)cc4)c3c2)o1 (centres unmarked)
[1]
  %Inh: 8%
[2]
  %Inh: 0%
[3]
  %Inh: 30%
[4]
  %Inh: 0%
[5]
  %Inh: 3%
[6]; [11]
  %Inh: 3%
[7]
  %Inh: 69%
[8]
  %Inh: 18%
[9]
  %Inh: 16%
[10]
  %Inh: 0%

## CC(C)(CN)c1nc(-c2ccc(Cl)c(O)c2)c(-c2ccncc2)[nH]1.O=C(O)C(F)(F)F [SB-477794]
[1]
  %Inh: 0%
[2]; 1 µM
  %Inh: 6% and 0%
[3]; 1 µM
  %Inh: 0% and 5%
[4]; 1 µM
  %Inh: 13% and 0%
[5]; 1 µM
  %Inh: 100% and 56%
[6]; [12]
  %Inh: 98.8% and 96.2%
[7]; 1 µM
  %Inh: 99.2% and 99.6%
[8]; 1 µM
  %Inh: 1% and 0%
[9]; 1 µM
  %Inh: 3% and 22%
[10]; 1 µM
  %Inh: 20% and 11%

## Cc1cccc(-c2nc(Nc3ccc4ncsc4c3)c3ccccc3n2)n1 [GW867588]
[1]
  %Inh: 0%
[2]
  %Inh: 6%
[3]
  %Inh: 0%
[4]
  %Inh: 0%
[5]
  %Inh: 0%
[6]; 1 µM
  %Inh: 55%
[7]
  %Inh: 0%
[8]
  %Inh: 0%
[9]
  %Inh: 0%
[10]
  %Inh: 0%

## Cl.Oc1cccc(Nc2ccnc3cc(-c4ccncc4)ccc23)c1 [GW494601]
[1]
  %Inh: 0%
[2]
  %Inh: 0%
[3]
  %Inh: 9%
[4]
  %Inh: 1%
[5]
  %Inh: 16%
[6]; [11]
  %Inh: 76%
[7]
  %Inh: 99.5%
[8]
  %Inh: 50%
[9]
  %Inh: 48%
[10]
  %Inh: 0%

## NS(=O)(=O)CCc1cccc(Nc2nccc(-c3c(-c4cccc(NC(=O)c5c(F)cccc5F)c4)nn4ccccc34)n2)c1 [GSK336735]
[1]
  %Inh: 32%
[2]
  %Inh: 88%
[3]
  %Inh: 15%
[4]
  %Inh: 95.6%
[5]
  %Inh: 50%
[6]; [11]
  %Inh: 3%
[7]
  %Inh: 20%
[8]
  %Inh: 96.8%
[9]
  %Inh: 91.1%
[10]
  %Inh: 8%

## CN1c2ccc(CNc3ccc(F)cc3)cc2-c2c(cnn2C)S1(=O)=O
[1]
  %Inh: 23%
[2]
  %Inh: 0%
[3]
  %Inh: 0%
[4]
  %Inh: 0%
[5]
  %Inh: 0%
[6]; [11]
  %Inh: 0%
[7]
  %Inh: 0%
[8]
  %Inh: 0%
[9]
  %Inh: 0%
[10]
  %Inh: 16%

## Cn1ccc2ncnc(Oc3ccc(NC(=O)Nc4ccncc4)c(Cl)c3)c21
[1]
  %Inh: 0%
[2]
  %Inh: 0%
[3]
  %Inh: 22%
[4]
  %Inh: 0%
[5]
  %Inh: 0%
[6]; [11]
  %Inh: 10%
[7]
  %Inh: 0%
[8]
  %Inh: 0%
[9]
  %Inh: 5%
[10]
  %Inh: 0%

## CCCCCc1nc2c(N)ncnc2n1CCCCC [SKF-97255]
[1]
  %Inh: 18%
[2]
  %Inh: 0%
[3]
  %Inh: 42%
[4]
  %Inh: 6%
[5]
  %Inh: 14%
[6]; [11]
  %Inh: 3%
[7]
  %Inh: 11%
[8]
  %Inh: 0%
[9]
  %Inh: 19%
[10]
  %Inh: 0%

## CCc1nc(-c2cccc(C)c2)c(-c2ccnc(NCc3ccccc3)c2)s1
[1]
  %Inh: 0%
[2]
  %Inh: 0%
[3]
  %Inh: 13%
[4]
  %Inh: 9%
[5]
  %Inh: 0%
[6]; [11]
  %Inh: 2%
[7]
  %Inh: 0%
[8]
  %Inh: 13%
[9]
  %Inh: 0%
[10]
  %Inh: 22%

## COc1ccc(COc2cc(-n3cnc4ccccc43)sc2C(N)=O)cc1 [GSK1024304]
[1]
  %Inh: 0%
[2]
  %Inh: 0%
[3]
  %Inh: 0%
[4]
  %Inh: 12%
[5]
  %Inh: 20%
[6]; [11]
  %Inh: 0%
[7]
  %Inh: 0%
[8]
  %Inh: 11%
[9]
  %Inh: 0%
[10]
  %Inh: 0%

## Cl.Cl.Cl.Fc1ccc(-c2ncn(C3CCNCC3)c2-c2ccnc(Nc3ccccc3)n2)cc1 [SB-238039]
[1]; 1 µM
  %Inh: 78% and 0%
[2]; 1 µM
  %Inh: 91.5% and 57%
[3]; 1 µM
  %Inh: 36% and 0%
[4]; 1 µM
  %Inh: 12% and 0%
[5]; 1 µM
  %Inh: 8% and 0%
[6]; [12]
  %Inh: 61% and 29%
[7]; 1 µM
  %Inh: 16% and 12%
[8]
  %Inh: 0%
[9]
  %Inh: 0%
[10]; 1 µM
  %Inh: 4% and 19%

## CCn1cnc2c(N)ncnc21 [GW345098]
[1]
  %Inh: 4%
[2]
  %Inh: 0%
[3]
  %Inh: 39%
[4]
  %Inh: 11%
[5]
  %Inh: 4%
[6]; [11]
  %Inh: 0%
[7]
  %Inh: 12%
[8]
  %Inh: 6%
[9]
  %Inh: 2%
[10]
  %Inh: 22%
